Data as given in PubChem BioAssay AID2073 (Sanford-Burnham Center for Chemical Genomics, 2009).
The campaign covered roughly 290,000 compounds. About 570 (0.2%) were called active. Not shown: some 1% with an inconclusive outcome. Rule as the data show it: active = inhibition mostly above about 51% (no sharp cut-off); inconclusive = no clear call, values can overlap the other calls; inactive = mostly below about 53%. The entries come from a sample that favours actives as a whole.

Target: Voltage-dependent N-type calcium channel subunit alpha-1B (Homo sapiens) (UniProt Q00975)
Assay: inhibitors of Mint1-CaV2.2 protein interaction, biochemical, HTRF (AID 2073)
Details: at 20 µM, stronger effect = higher value
[1] = measured here: average of repeat tests

Voltage-dependent N-type calcium channel subunit alpha-1B (Homo sapiens), sequence (Q00975 whole entry, looked up): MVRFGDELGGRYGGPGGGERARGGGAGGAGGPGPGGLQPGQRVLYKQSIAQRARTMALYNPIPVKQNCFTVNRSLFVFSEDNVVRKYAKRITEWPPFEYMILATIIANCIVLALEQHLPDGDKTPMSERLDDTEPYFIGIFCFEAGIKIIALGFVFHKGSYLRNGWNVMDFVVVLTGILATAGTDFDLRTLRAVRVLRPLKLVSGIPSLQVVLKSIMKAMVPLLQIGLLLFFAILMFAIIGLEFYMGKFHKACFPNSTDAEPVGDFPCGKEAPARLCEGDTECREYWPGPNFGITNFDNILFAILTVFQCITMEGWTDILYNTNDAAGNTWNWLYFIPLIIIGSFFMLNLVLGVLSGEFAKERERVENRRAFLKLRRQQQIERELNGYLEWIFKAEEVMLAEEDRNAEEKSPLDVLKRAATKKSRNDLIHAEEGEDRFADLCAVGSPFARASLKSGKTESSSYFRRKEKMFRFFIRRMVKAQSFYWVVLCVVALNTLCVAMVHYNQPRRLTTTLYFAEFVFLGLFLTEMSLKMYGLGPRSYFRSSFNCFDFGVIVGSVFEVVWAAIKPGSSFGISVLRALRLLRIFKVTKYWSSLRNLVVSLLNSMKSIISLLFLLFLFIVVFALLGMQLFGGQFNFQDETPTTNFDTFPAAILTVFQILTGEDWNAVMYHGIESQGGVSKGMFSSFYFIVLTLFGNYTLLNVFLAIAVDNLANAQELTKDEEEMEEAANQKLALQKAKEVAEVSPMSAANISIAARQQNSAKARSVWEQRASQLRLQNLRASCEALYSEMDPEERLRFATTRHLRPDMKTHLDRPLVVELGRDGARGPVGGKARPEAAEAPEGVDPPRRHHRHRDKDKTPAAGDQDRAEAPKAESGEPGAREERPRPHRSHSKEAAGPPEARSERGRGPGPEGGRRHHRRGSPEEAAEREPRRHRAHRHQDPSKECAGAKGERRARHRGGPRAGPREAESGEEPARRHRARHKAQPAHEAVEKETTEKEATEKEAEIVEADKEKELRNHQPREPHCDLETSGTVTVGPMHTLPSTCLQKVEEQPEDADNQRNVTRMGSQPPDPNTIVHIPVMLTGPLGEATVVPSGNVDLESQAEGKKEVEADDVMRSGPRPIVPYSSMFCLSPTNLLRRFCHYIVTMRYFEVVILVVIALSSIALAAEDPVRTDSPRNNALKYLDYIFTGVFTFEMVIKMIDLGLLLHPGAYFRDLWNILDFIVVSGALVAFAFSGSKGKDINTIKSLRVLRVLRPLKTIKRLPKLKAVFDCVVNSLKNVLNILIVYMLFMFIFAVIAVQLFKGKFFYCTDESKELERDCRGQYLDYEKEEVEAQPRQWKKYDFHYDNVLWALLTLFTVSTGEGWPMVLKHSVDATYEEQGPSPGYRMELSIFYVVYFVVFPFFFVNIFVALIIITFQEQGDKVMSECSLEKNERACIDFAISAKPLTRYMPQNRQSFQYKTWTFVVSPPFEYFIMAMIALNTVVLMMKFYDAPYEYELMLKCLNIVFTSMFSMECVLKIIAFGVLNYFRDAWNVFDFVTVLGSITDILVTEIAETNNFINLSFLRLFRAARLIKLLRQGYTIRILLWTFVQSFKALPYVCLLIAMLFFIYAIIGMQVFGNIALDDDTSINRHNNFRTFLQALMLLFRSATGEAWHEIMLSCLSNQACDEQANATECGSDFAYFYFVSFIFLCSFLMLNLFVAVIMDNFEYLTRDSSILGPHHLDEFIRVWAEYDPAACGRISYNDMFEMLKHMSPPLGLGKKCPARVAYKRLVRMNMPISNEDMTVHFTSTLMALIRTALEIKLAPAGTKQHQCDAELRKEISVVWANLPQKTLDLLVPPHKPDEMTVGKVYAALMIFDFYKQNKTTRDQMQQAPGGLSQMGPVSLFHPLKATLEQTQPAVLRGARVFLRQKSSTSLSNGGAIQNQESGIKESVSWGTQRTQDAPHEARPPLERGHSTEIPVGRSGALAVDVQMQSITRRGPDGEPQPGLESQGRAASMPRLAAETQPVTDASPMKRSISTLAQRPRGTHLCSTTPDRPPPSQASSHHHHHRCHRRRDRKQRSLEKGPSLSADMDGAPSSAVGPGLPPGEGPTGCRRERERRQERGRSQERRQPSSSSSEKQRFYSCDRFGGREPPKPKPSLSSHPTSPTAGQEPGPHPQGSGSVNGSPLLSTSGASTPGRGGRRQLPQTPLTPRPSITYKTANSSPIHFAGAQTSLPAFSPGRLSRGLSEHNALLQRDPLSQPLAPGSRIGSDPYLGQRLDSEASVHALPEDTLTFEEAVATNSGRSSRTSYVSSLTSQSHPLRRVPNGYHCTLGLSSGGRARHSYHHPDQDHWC

| SMILES | inhibition | inhibition [1] [%] |
| --- | --- | --- |
| O=c1oc2c(O)c(O)cc3c(=O)oc4c(O)c(O)cc1c4c23 | 9.6% (inactive) | – |
| O=C(Nc1ccc(S(=O)(=O)N2CCOCC2)cc1)c1ccc(S(=O)(=O)N2CCOCC2)cc1 | 7.3% (inactive) | – |
| COc1ccc(N2C(=O)C(Cl)=C(Oc3cccc(OC)c3)C2=O)cc1 | 56.7% (active) | – |
| Cc1ccc(Nc2nc(-c3ccc(C)cc3)c(CC(=O)O)s2)cc1 | 14.4% (inactive) | – |
| Fc1ccc(C2=Nc3cccc4cccc(c34)N2)cc1 | -8.3% (inactive) | – |
| Cc1ccc2nc(NC(=O)CN3CCOCC3)sc2c1 | -0.6% (inactive) | – |
| CCOC(=O)C1=C(Cc2ccc(F)cc2)C(=O)c2ccccc2C1=O | 76% (inactive) | 27.8 |
| O=C(CSc1nnc(SCc2ccc(Cl)cc2)s1)N/N=C/c1c[nH]c2ccccc12 | 50.2% (inactive) | 42.7 |
| COc1cc(/C=C2\SC(=N)N(c3ccc4c(c3)OCO4)C2=O)cc(OC)c1O | -8.5% (inactive) | – |
| O=C(/C=C\c1ccco1)c1ccc(NC(=O)c2ccco2)cc1 | 68.1% (inactive) | 4 |
| Cc1[nH]n(C(N)=S)c(=O)c1N=Nc1cccc([N+](=O)[O-])c1C | 14.9% (inactive) | – |
| O=C(Nc1ccc(NC(=O)c2sc3ccccc3c2Cl)cc1Cl)c1ccco1 | 31.4% (inactive) | – |
| COc1cc(/C=C(/C#N)c2nc(-c3cc4ccccc4oc3=O)cs2)cc([N+](=O)[O-])c1O | 80.7% (active) | – |
| Cc1cc2nc3c(=O)n(CCc4ccccc4)c(=O)[nH]c3nc2cc1N | 36.3% (inactive) | – |
| COc1ccc(N2Cc3ccc(C(=O)N/N=C\c4ccc(O)cc4O)cc3C2)cc1 | 68.9% (inactive) | 29.4 |
| N#CC1=C2SCN(c3ccccc3)CN2C(=O)CC1c1cccs1 (centres undefined) | 74% (inactive) | 42.2 |
| COc1ccc(C2CC(=O)N3CN(c4ccccc4F)CSC3=C2C#N)cc1OC (centres undefined) | 79.9% (inactive) | 38.6 |
| CCCCOC(=O)/C(=C/C=C/c1ccccc1)NC(=O)c1ccccc1 | 7.4% (inactive) | – |
| CCc1nn2c(=O)cc(COc3ccc(/C=C4\C(=N)N5N=C(C)SC5=NC4=O)cc3)nc2s1 | 60% (active) | – |
| CCOC(=O)c1ccc2c(c1)C1C=CCC1C(C(=O)O)N2 (centres undefined) | 31% (inactive) | – |

| SMILES | inhibition | inhibition [1] [%] |
| --- | --- | --- |
| O=C1N/C(=C/c2ccc(N3CCOCC3)o2)C(=O)N1c1ccccc1 | 44.8% (inactive) | – |
| O=c1cc(O)c2sc(Nc3ccc(F)c(Cl)c3)nc2[nH]1 | 86.3% (active) | – |
| Cc1nn(CC(=O)N2CCC(N3CCCCC3)CC2)c(=O)c2c1sc1ccccc12 | 16.1% (inactive) | – |
| COc1ccc(CCNC(=O)C(CC(C)C)NC(N)=O)cc1 (centres undefined) | 4.9% (inactive) | – |
| COc1ccc(CCN(C)C(=O)CN2C(=O)c3ccccc3S2(=O)=O)cc1OC | -0.2% (inactive) | – |
| CCN1C(=O)/C(=C/C=C2/Sc3ccccc3N2CCO)SC1=S | 38.4% (inactive) | – |
| O=C(CSc1nnc(-c2ccco2)n1-c1ccccc1)NCC1CCCO1 (centres undefined) | 9.9% (inactive) | – |
| O=C(COC(=O)CCC(=O)c1cccs1)NCc1cccs1 | -3.4% (inactive) | – |
| COc1ccc(N2CSC3=C(C#N)C(c4cc(OC)ccc4OC)CC(=O)N3C2)c(OC)c1 (centres undefined) | 69.2% (active) | – |
| CCn1cc(C(=O)O)c(=O)c2cc(F)c(N/N=C/c3ccccc3)cc21 | 6.4% (inactive) | – |
| O=C(O)C(Cc1c[nH]c2ccccc12)NS(=O)(=O)c1ccc(Br)cc1 (centres undefined) | -0.4% (inactive) | – |
| O=C(COC(=O)/C=C/c1ccc(F)cc1)NCc1ccco1 | 8.8% (inactive) | – |
| COc1ccc(/C=N/NC(=O)c2ccc(CN3C(=O)c4cccc5cccc3c45)cc2)cc1O | 71.7% (inactive) | 39.7 |
| CCN(CC)c1nc2c3c(nc4c(c3c1C#N)CC(=O)N4c1ccc(Cl)cc1)NC(C)=N2 | 15.5% (inactive) | – |
| CCOC(=O)c1sc(NC(=O)CN2C(=O)NC3(CC(C)CC(C)(C)C3)C2=O)c(C(=O)OCC)c1C (centres undefined) | 13.6% (inactive) | – |
| CCOC(=O)c1cnn(-c2nc(-c3ccccc3)nc3c2COC(C)(C)C3)c1N | -0.5% (inactive) | – |
| COc1ccc(NC(=O)c2c(NC(=O)CCC(=O)O)sc3c2CCCCC3)cc1 | 63.8% (inactive) | 9.3 |
| Cc1cc(=O)cc(C)n1-c1ccc(Cl)cc1 | 7.3% (inactive) | – |
| O=c1cc2oc3cc(O)c(O)cc3c(-c3ccccc3O)c-2cc1O | 68.3% (active) | – |
| Cc1cc(C)cc(NC(=S)Nc2cccc3cnccc23)c1 | 16.7% (inactive) | – |

| SMILES | inhibition | inhibition [1] [%] |
| --- | --- | --- |
| Cc1cccc(Oc2sc(C(=O)c3ccccc3)c(N)c2C#N)c1C | 4.2% (inactive) | – |
| O=C(CCl)Nc1nc(-c2ccco2)c(-c2ccco2)s1 | 66% (active) | – |
| COC(=O)Nc1nc2ccc(-c3n[nH]c(=O)c4ccccc34)cc2[nH]1 | -0.4% (inactive) | – |
| CS(=O)(=O)N(CC(=O)Nc1ccc2c(c1)OCCO2)Cc1ccc(Cl)cc1 | -3.3% (inactive) | – |
| CC(=O)Cn1cnc2c(sc3nc(C)cc(C)c32)c1=O | -5.8% (inactive) | – |
| Cc1cc(C2=NNC(=NC3CC3)SC2)c(C)n1Cc1ccco1 | 26.3% (inactive) | – |
| O=C(CCCSc1ccccc1)Nc1nc(-c2ccco2)c(-c2ccco2)s1 | 71.8% (inactive) | -7.2 |
| CCOC(=O)N1CCN(C(=O)CSCc2ccccc2C)CC1 | -5.4% (inactive) | – |
| COC(=O)c1ccc(OCCOc2ccccc2C)cc1 | 26.5% (inactive) | – |
| COc1ccc(CNC(=O)Cc2cn(C)c3ccccc23)c(OC)c1 | 5.9% (inactive) | – |
| NNC(=O)c1oc2nc(-c3cccs3)cc(-c3ccco3)c2c1N | 51.7% (active) | – |
| O=C(/C=C/c1ccc(Br)o1)NCc1ccccc1 | 76.8% (inactive) | 13.4 |
| CSc1nc(N(CCO)CCO)c2sc3nc(-c4ccco4)c4c(c3c2n1)CCC4 | 72.4% (active) | – |
| CCN(CC)S(=O)(=O)c1cc(C(=O)OCC(=O)Nc2cccc(Br)c2)ccc1F | -2.8% (inactive) | – |
| O=S(=O)(NC1=NCCCCC1)c1ccccc1Cl | 7.5% (inactive) | – |
| Oc1ccc(Cl)cc1C=Nc1ccc2c3c(cccc13)CC2 | 50.4% (inactive) | 11.1 |
| Nc1ccc2c(c1)C/C(=C/c1ccco1)C2=O | 87.9% (active) | – |
| Cc1cc(C(=O)COc2cccnc2[N+](=O)[O-])c(C)n1Cc1ccco1 | 78.9% (active) | – |
